The structures appear in SMILES notation. Where “and” joins values, the source holds several entries; their conditions need not be identical. Equal entries are not always repeated. The whole screen tested about 350,000 compounds, of which about 31,000 (8.9%) were called active. Entries that show only a call come without a potency. Roughly 15% stayed inconclusive and do not appear here. Calls come from the whole dose curve; as a rule, active = well fitted inhibition curve with a large enough effect; inconclusive = small, poorly fitted or top-dose-only effect; inactive = no such curve, though single readings can be large or run the other way. The sample as a whole holds a higher share of actives than the screen did. Where a structure was tested more than once in an assay, its records may differ in their call.
Potency is the fitted concentration of half-maximal effect.

Sequence of Histone-lysine N-methyltransferase EHMT2 (Homo sapiens) (Q96KQ7 913-1193 limits assumed): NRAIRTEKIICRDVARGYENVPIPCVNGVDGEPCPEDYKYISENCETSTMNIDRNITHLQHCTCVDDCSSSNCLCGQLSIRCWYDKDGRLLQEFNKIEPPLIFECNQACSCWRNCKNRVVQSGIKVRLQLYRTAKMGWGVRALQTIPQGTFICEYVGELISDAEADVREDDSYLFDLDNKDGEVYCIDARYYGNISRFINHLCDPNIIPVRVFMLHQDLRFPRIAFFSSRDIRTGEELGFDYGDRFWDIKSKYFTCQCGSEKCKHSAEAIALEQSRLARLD

The target in this experiment is Histone-lysine N-methyltransferase EHMT2 (Homo sapiens) (UniProt Q96KQ7). Briefly: qHTS Assay for Inhibitors of Histone Lysine Methyltransferase G9a. Note: nearly all actives have a fitted effect of over 75% in size. To be noted: G9a H3K9 monomethylation, AlphaScreen, 2 h; series mostly up to 59 µM. Summed up:
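Readings reflect AlphaScreen signal from monomethyl-H3K9 antibody detection. HMT at 20 nM; substrate b-H3K9 500 nM; cofactor SAM 20 uM; 2 h RT reaction; compounds tested as titrations in qHTS with 15 min preincubation.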
(In general: In qHTS, concentration-response curves come from the screen itself.)
With `COc1cc(/C=N/NC(=O)c2ccc(N3CCCC3=O)cc2)ccc1O`, the Potency result was “inactive”. Take `CN1CCN(S(=O)(=O)c2ccc3[nH]cc(C(=O)O)c(=O)c3c2)CC1`: the Potency is 56.2 µM (active). For the compound `COc1ccc(CCC(=O)NCCc2csc(-c3ccc(Cl)cc3)n2)cc1`, the Potency entry is “inactive”. The same measure, in the same setting: the same measure for `COc1ccc(C(=O)NC(=S)Nc2ccc(N3CCCC3)cc2)cc1OC`: 3.98 µM (active). Regarding `COc1cccc(NC(=O)NCCN2CCCCC2)c1`, the Potency entry was “inactive”. With `CCOc1ccc(N(C(=O)c2snc(C(N)=O)c2N)C(C(=O)NCC2CCCO2)c2c[nH]c3ccccc23)cc1` (stereo not drawn), the Potency is 39.8 µM (active). On to `O=C(C1=C(O)C(=O)N(CCOCCO)C1c1ccccn1)c1cccs1` (stereo not drawn), for which the Potency is 28.2 µM (active). For `Cc1[nH]c2ccccc2c1C(c1ccccc1)c1cccs1` (stereo not drawn), the Potency entry is “inactive”. Turning to `C=CCNc1nnc(C)c2ccccc12`, the Potency result is “inactive”. On to `Cn1c(=NC(=O)CSCC(=O)N2CCCCC2)sc2ccccc21`, for which the Potency result was “inactive”. On to `Cc1c(NC(=O)Cc2ccccc2)cccc1-c1nc2cccnc2s1`, for which the Potency entry was “inactive”. `CC(C)CCNC(=O)CSc1nc2ccccc2nc1Cc1ccc(Cl)cc1`: the Potency result was “inactive”. Consider `O=C1OC(C(=O)Nc2cccc(Br)c2)Cc2ccccc21` (stereo not drawn), for which the Potency entry was “inactive”. On to `COC(=O)c1ccccc1N=Nc1c(C)[nH][nH]c1=O`, for which the Potency entry was “inactive”. Regarding `COC(=O)/C(NC(C)=O)=C(\C)c1ccc(Cl)cc1`, the Potency result is “inactive”.

Take `Cc1ccc(NS(=O)(=O)c2ccc(C(=O)NCCCN3CCOCC3)cc2)cc1`: the Potency result is “inactive”. For `CCOc1ccc(CNC(=O)Cn2cc3c(n2)-c2c(oc(C(=O)N4CCCC4)c2C)CC3)cc1`, the Potency result is “inactive”.

For `Cc1noc(C)c1C(=O)OCC(=O)/C=C1\N(C)c2ccccc2C1(C)C`, the Potency result was “inactive”. Consider `COc1ccc(OC)c(-n2nnc(-c3nc(-c4cc(OC)c(OC)c(OC)c4)no3)c2C)c1`, for which the Potency entry is “inactive”. With `CCOc1cccc(C(=O)Nc2nnc(S(=O)(=O)N(C)c3ccc(C)cc3)s2)c1`, the Potency entry was “inactive”. Regarding `Nc1nc(SCc2cccc(Br)c2)n[nH]1`, the Potency was 31.6 µM (active).

On to `CCOC(=O)c1c(C)[nH]c2c1-c1ccccc1C(=O)C2=O`, for which the Potency entry is “inactive”. Turning to `CCOC(=O)C1CCN(c2ccc(C(=O)O)cc2[N+](=O)[O-])CC1`, the Potency entry is “inactive”. `CCOc1ccc(NC(=O)c2c(NC(=O)Cc3ccccc3)sc3c2CCCCC3)cc1`: the Potency was 1.12 µM (active). Turning to `CC(=O)c1c(C)n(S(=O)(=O)c2ccc(Cl)cc2)c2ccc(NS(=O)(=O)c3ccc(Cl)cc3)cc12`, the Potency result was “inactive”. Still for that read-out and setting: the same measure for `Cn1c(=O)n(C)c2cc(/C=N/NC(=O)c3cccc(Br)c3)ccc21`: “inactive”; for `O=C(Nc1cc(S(=O)(=O)N2CCOCC2)ccc1OCC(F)(F)F)c1ccc(N2CCCC2=O)cc1`: “inactive”. Regarding `CCOc1ccccc1NC(=S)N1CCN(c2cccc(C)c2C)CC1`, the Potency entry was “inactive”. With `COc1cc(/C=C(\C#N)c2nc3c(s2)CC(C)CC3)ccc1O` (stereo not drawn), the Potency was 50.1 µM (active).

Consider `COc1ccc(NC(=O)CN(C)C(=O)c2cc(-c3ccc(C)o3)nc3ccccc23)cc1`, for which the Potency is 4.47 µM (active). As to `CCN(CC(=O)Nc1ccc(OC)cc1)C(=O)CSCc1ccc(C)cc1`, the activity, negative = inhibition is -8.18% [at 12.7 µM] (inactive). Consider `CCCCCn1c(=O)[nH]c2cc(C(=O)Nc3ccc(F)cc3)ccc2c1=O`, for which the Potency entry is “inactive”. Still for that read-out and setting: the value for `CSc1ccccc1NC(=O)CCS(=O)(=O)c1nc(-c2cccs2)cc(C(F)(F)F)n1` was 3.16 µM (active); that for `Cc1ccc(C)c(N2CCN(CCCNC(=O)Nc3ccc(Cl)cc3)CC2)c1` was “inactive”; that for `COCCCNCC(=O)Nc1sc(C)c(C)c1C(=O)OC` was 1 µM (active). As to `C/C(=N/OC(=O)c1ccc(Br)cc1)c1ccc(C)cc1`, the activity, negative = inhibition is 20.4% [at 102 µM] (inactive).

Take `CCC1CCC2(CC1)NC(=O)N(CC(=O)Nc1ccc(OC)cc1)C2=O` (stereo not drawn): the activity, negative = inhibition is 7.81% [at 0.501 µM] (inactive).

Turning to `COc1ccccc1CCC(=O)NNC(=O)c1ccncc1`, the Potency result was “inactive”.

Regarding `CCC1=NN2C(=N)/C(=C/c3cc(C)n(-c4ccccc4)c3C)C(=O)N=C2S1`, the Potency result is “inactive”.

On to `CN(C)S(=O)(=O)N1CCC(Oc2cccc(C(=O)NCCCC3CCCC3)c2)CC1`, for which the Potency result is “inactive”.

On to `COCCn1nnnc1C(c1ccccc1Cl)N1CCN(c2ccccc2OC)CC1` (stereo not drawn), for which the Potency result was “inactive”.

Turning to `O=C(Nc1ccc2nc(SCC(=O)N3CCc4ccccc43)sc2c1)c1ccccc1F`, the Potency result is “inactive”.

Turning to `Cn1nc(-c2ccccc2)c(-c2ccccc2)c(C(=O)Nc2ccc(S(N)(=O)=O)cc2)c1=O`, the Potency result was “inactive”.

Regarding `CC1Cc2cc(S(=O)(=O)CCC(=O)Nc3ccc(F)c(Cl)c3)ccc2N1C(=O)C1CC1` (stereo not drawn), the Potency result was “inactive”. `CCS(=O)(=O)N1CCc2cc(C(=O)N3CCN(c4ccccc4OC)CC3)ccc21`: the Potency entry was “inactive”. As to `Cc1cc(Cl)ccc1N1C(=O)CC(SCCC(=O)O)C1=O` (stereo not drawn), the Potency was 10 µM (active).

As for `Nc1nc(SCC(=O)NN(c2ccccc2)c2ccccc2)n[nH]1`, the Potency result was “inactive”. Turning to `CCOC(=O)N1CCN(CCC(=O)Nc2ccccc2)CC1`, the activity, negative = inhibition is -0.171% [at 0.501 µM] (inactive). As for `COc1ccc(C2CC(c3cccs3)=NN2c2ccc(F)cc2)cc1OC` (stereo not drawn), the Potency was 3.98 µM (active). The same measure, in the same setting: the value for `CCOc1ccc(NC(=O)C(=O)NCCc2csc3nc(-c4ccccc4F)nn23)cc1` was “inactive”; that for `O=C(COC(=O)c1ccccc1Br)Nc1nnc(-c2ccccc2)o1` was “inactive”.

On to `CC(=O)Nc1cccc(C(=O)OCC(=O)c2ccc3c(c2)OCO3)c1`, for which the Potency entry is “inactive”. Take `O=C1NC(c2ccccc2)Oc2ccccc21` (stereo not drawn): the Potency entry is “inactive”. On to `Cc1cccc(NC(=O)Cc2ccc(Br)cc2)n1`, for which the activity, negative = inhibition is 12.1% [at 0.501 µM] (inactive). In the case of `COC(=O)[C@H]1[C@H]2C[C@H]3c4[nH]c5ccccc5c4CCN3C[C@@H]2CC[C@@H]1O`, the Potency entry is “inactive and 12.6 µM (active)”. Turning to `COc1ccc([N+](=O)[O-])cc1NC(=O)C(C)OC(=O)C1c2ccccc2Oc2ccccc21` (stereo not drawn), the Potency result is “inactive”. Regarding `CN(CC(=O)NCc1cccnc1)S(=O)(=O)c1cc(Cl)ccc1Cl`, the Potency result was “inactive”.

In the case of `Cc1cc(C)cc(NC(=O)COc2coc(CN3CCN(c4ccccc4)CC3)cc2=O)c1`, the Potency entry was “inactive”. Turning to `Cc1ccc(NC(=O)c2oc3ccc(S(=O)(=O)N4CCCCC4)cc3c2C)cc1Cl`, the Potency result is “inactive”.

Take `O=c1[nH]c(SCc2ccccc2)nnc1-c1ccccc1`: the Potency result is “inactive”. For `CC(=O)Nc1ccc(C(=O)N(C2=NC(C)CS2)c2ccc(Cl)cc2)cc1` (stereo not drawn), the Potency result is “inactive”. On to `COc1ccc(N2CCN(C3CCCCC3NS(=O)(=O)c3ccccc3)CC2)cc1` (stereo not drawn), for which the Potency was 22.4 µM (active). For `O=C(C[n+]1cc(Br)cc2ccccc21)c1ccc(F)cc1`, the Potency is 50.1 µM (active). On to `CN(CC(=O)Nc1cccc(F)c1)C(=O)C1CC(=O)N(CCc2ccccc2)C1` (stereo not drawn), for which the Potency entry was “inactive”.

For `CSc1ncccc1C(=O)Nc1nc2ccc(F)cc2s1`, the Potency entry was “inactive”. Take `O=C(NCc1ccccc1Cl)C(=O)NCC1CCCN1S(=O)(=O)c1cccs1` (stereo not drawn): the activity, negative = inhibition was 1.3% [at 102 µM] (inactive). For `CC1CCN(S(=O)(=O)c2ccc3c(ccn3CCC(=O)NCc3ccc(N(C)C)cc3)c2)CC1`, the Potency was 10 µM (active). For `Cc1cc(-c2n[nH]c(=S)n2/N=C/C(Br)=C/c2ccccc2)n[nH]1`, the Potency is 6.31 µM (active).

In the case of `CCCSc1nc2c(c(=O)n(C)c(=O)n2C)n1Cc1ccc(C)cc1`, the Potency result was “inactive”. In the case of `O=C(Cn1nnc2ccccc2c1=O)NCc1ccc(Cl)cc1`, the Potency entry was “inactive”. Consider `S=c1[nH]nc(-c2ccc(Cl)cc2)n1CC1CCCO1` (stereo not drawn), for which the Potency was 7.94 µM (active).

In the case of `CCOCCCNCc1ccc(OCc2ccc(F)cc2)c(OC)c1`, the Potency is 7.08 µM (active). Turning to `COc1ccccc1CC(=O)NCCc1c[nH]c2ccccc12`, the Potency result was “inactive”. Take `CC(C)CC(=O)NC(=S)NNC(=O)c1cccc([N+](=O)[O-])c1`: the Potency is 22.4 µM (active). Regarding `CC(=O)Nc1ccc(S(=O)(=O)N2CCCC2C(=O)O)cc1` (stereo not drawn), the Potency entry is “inactive”. On the same count and under the same terms, the same measure for `Cn1c(=O)n(Cc2c(F)cccc2Cl)c(=O)c2c1nc1n2CCN1c1ccc(F)cc1`: “inactive”; for `Cc1c(-c2nc(-c3ccc4c(c3)OCO4)no2)nnn1-c1ccc(Br)cc1F`: “inactive”. For the compound `COc1cc(OC)cc(C(=O)Nc2cc3nn(-c4ccccc4)nc3cc2Cl)c1`, the Potency entry was “inactive”.

Regarding `Cn1c(=O)c2c(nc(NCCNC(=O)c3ccco3)n2Cc2ccccc2F)n(C)c1=O`, the activity, negative = inhibition is 41.2% [at 102 µM] (inactive). Turning to `COc1ccc(OC)c(NC(=O)CSC2=Nc3ccccc3C3=NC(CC(=O)NCc4ccc(F)cc4)C(=O)N23)c1` (stereo not drawn), the Potency entry was “inactive”. In the case of `O=C(O)/C=C/c1ccc(OCCCF)cc1`, the Potency result was “inactive”. For `O=C(CSc1ccccc1)Nc1cccc(S(=O)(=O)N2CCOCC2)c1`, the activity, negative = inhibition was 7.75% [at 12.7 µM] (inactive). Consider `O=C(CSc1nnc(-c2ccco2)n1-c1ccccc1)NCCc1ccccc1`, for which the Potency entry is “inactive”.

Take `O=S(=O)(NC1CC1)c1ccc(Cl)cc1`: the Potency entry is “inactive”. On to `O=C(Nc1cc2ccccc2oc1=O)C1CCCCC1`, for which the Potency entry is “inactive”. Take `CC(C)c1ccc2oc(-c3cc(NC(=O)c4cccs4)ccc3Cl)nc2c1`: the Potency result was “inactive”. As to `Cc1cccc(-c2oc3ccc(-c4ccc5c(c4)OCO5)cc3c2C#Cc2cncn2C)c1`, the activity, negative = inhibition was 7.97% [at 0.501 µM] (inactive). As to `CCOc1ccc(N(CC)C(=O)c2cc3c(=O)oc4ccccc4c3s2)cc1`, the Potency result was “inactive”.

Turning to `CCCCc1nn2c(=O)cc(COC(=O)c3ccccc3NC(=O)C(C)(C)C)nc2s1`, the Potency entry is “inactive”. On to `CCOC(=O)c1cc(C(C)C)sc1NC(=O)COC(=O)c1nccnc1N`, for which the activity, negative = inhibition is -18.5% [at 0.501 µM] (inactive). As to `CCC(=O)c1ccc(OCC(=O)OCC(=O)NC2CCCCCC2)cc1`, the Potency entry is “inactive”. Turning to `Cc1ccc2c(CSc3nncs3)cc(=O)oc2c1`, the Potency is 50.1 µM (active).

Take `CCc1noc(C)c1C(=O)N1CCCSC1=Nc1ccccc1OC`: the activity, negative = inhibition is -2.08% [at 102 µM] (inactive).

Turning to `Cc1cccc(CCNC(=O)c2ccc3c(c2)nc2n3CCC(C)C2)c1` (stereo not drawn), the Potency entry was “inactive”. Regarding `CCOc1ccc(C(O)Cc2nc3ccccc3n2C)cc1` (stereo not drawn), the Potency result is “inactive”. Consider `CN(Cc1ccccc1)C(=O)c1cc2c(=O)n(C)c3ccccc3c2s1`, for which the Potency result was “inactive”. For the compound `Cc1cc(/C=C(/C#N)C(=O)Nc2ccc(Cl)cc2)c(C)n1-c1cccnc1`, the Potency result is “inactive”. Consider `COc1cc(C(=O)N/C(=C\c2cn(C)c3ccccc23)C(=O)N2CCOCC2)cc(OC)c1OC`, for which the Potency result is “inactive”.

The values are drawn from PubChem BioAssay AID504332 (National Center for Advancing Translational Sciences (NCATS), 2011).
